PubChem BioAssay
Activity calls are given as the source filed them.

Legend:
[1] = test system: Plasmodium falciparum Sir2 (PF13_0152, Sir2A); assay: Plasmodium falciparum Sir2A binding compounds – biochemical, small-molecule microarray, 635 nm fluorescence, primary screen (AID 1098); details: fluorescence 635 nm, higher = more signal;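 further: score merges spot fluorescence intensity with its signal-to-noise ratio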
[2] = probe aDKK1 binding to arrayed compounds – biochemical, biotinylated probe, 635/667 nm fluorescence, primary screen (AID 1099); details: small-molecule microarray, higher = more signal;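 further: score merges 667nm spot fluorescence with signal to noise across triplicate slides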
[3] = probe aCHRDL2 binding to arrayed compounds – biochemical, biotinylated probe, 635/667 nm fluorescence, primary screen (AID 1100); details: small-molecule microarray, higher = more signal
[4] = change in splice reporter luminescence, either direction, cell-based, HEK293, spliceosome inhibition project, primary screen (AID 1101); details: HEK293 splicing luciferase reporter, 24 h, higher = more signal, called active from +8 up or from −8 down;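 further: HEK293 cells carrying a splicing-competent luciferase reporter gene; test concentration not given here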
[5] = target: Fibroblast growth factor 10 (Homo sapiens) (UniProt O15520); assay: compounds binding fibroblast growth factor 10 – biochemical, small-molecule microarray, 635 nm fluorescence, primary screen (AID 1102); details: FGF10 binding, fluorescence 635 nm, higher = more signal
Fibroblast growth factor 10 (Homo sapiens), sequence (O15520 whole entry, looked up): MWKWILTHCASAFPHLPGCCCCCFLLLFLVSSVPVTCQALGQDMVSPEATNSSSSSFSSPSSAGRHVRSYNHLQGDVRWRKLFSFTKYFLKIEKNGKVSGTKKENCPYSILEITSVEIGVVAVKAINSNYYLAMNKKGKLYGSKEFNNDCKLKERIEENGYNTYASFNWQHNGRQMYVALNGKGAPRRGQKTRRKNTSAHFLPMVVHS

[6] = test system: glycogen synthase kinase-3 (GSK3A per assay name; protocol says GSK3B); assay: compounds binding glycogen synthase kinase-3 – biochemical, small-molecule microarray, 635 nm fluorescence, GSK3A, primary screen (AID 1103); details: fluorescence 635 nm, higher = more signal; further: the record names both GSK3A and GSK3B
[7] = target: Epidermal growth factor receptor (Homo sapiens) (UniProt P00533); assay: compounds binding epidermal growth factor receptor – biochemical, small-molecule microarray, 635 nm fluorescence, primary screen (AID 1104); details: EGFR binding, higher = more signal;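 further: score merges 667 nm emission intensity with spot signal to noise over triplicate slides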
Epidermal growth factor receptor (Homo sapiens), sequence (P00533 whole entry, looked up): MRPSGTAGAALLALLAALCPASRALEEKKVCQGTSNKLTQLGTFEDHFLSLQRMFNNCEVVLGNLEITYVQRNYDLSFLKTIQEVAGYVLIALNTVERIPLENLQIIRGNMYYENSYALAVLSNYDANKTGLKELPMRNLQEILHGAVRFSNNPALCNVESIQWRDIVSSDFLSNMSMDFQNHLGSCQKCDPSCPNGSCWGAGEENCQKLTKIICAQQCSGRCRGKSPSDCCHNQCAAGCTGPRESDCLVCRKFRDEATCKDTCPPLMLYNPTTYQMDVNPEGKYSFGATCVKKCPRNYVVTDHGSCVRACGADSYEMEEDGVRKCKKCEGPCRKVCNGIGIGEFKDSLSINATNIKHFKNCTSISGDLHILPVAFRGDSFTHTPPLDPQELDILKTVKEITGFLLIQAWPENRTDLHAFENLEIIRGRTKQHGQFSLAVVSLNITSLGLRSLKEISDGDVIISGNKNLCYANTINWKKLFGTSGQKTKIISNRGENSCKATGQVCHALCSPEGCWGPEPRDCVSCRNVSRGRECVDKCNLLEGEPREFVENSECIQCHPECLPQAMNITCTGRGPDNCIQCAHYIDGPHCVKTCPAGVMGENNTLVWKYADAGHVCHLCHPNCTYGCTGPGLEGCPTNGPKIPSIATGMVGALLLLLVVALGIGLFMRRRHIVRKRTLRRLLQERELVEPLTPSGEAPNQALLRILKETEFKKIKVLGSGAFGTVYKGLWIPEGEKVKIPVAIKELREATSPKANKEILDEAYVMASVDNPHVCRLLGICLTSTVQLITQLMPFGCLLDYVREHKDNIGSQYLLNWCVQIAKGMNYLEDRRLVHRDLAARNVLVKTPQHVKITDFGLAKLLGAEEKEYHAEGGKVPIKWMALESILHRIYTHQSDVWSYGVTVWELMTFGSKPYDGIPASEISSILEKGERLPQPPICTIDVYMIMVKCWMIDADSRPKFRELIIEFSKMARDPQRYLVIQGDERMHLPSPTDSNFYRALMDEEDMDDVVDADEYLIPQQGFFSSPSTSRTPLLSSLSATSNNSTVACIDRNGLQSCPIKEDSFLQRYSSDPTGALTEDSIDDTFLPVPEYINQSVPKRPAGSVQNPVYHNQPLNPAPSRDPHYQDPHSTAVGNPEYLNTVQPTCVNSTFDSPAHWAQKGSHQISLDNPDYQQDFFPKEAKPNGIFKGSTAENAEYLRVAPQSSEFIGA

[8] = target: Follistatin-related protein 3 (Homo sapiens) (UniProt O95633); assay: compounds binding follistatin-related protein 3 – biochemical, small-molecule microarray, 635 nm fluorescence, primary screen (AID 1105); details: FSTL3 binding, higher = more signal;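 further: score merges emission near 667 nm and signal to noise per printed spot across three slides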
Follistatin-related protein 3 (Homo sapiens), sequence (O95633 whole entry, looked up): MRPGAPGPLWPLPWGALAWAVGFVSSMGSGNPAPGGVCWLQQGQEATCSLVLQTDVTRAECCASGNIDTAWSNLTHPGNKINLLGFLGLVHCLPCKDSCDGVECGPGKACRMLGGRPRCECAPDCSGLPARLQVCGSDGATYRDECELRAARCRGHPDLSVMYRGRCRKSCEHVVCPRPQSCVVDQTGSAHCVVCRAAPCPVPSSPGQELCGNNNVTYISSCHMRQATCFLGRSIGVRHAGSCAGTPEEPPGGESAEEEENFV

[9] = target: Dickkopf-related protein 1 (Homo sapiens) (UniProt O94907); assay: small molecules binding DKK1 protein – biochemical, small-molecule microarray, 635 nm fluorescence scan, primary screen (AID 1106); details: higher = more signal;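 further: score merges emission near 667 nm with signal to noise over three replicate slides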
Dickkopf-related protein 1 (Homo sapiens), sequence (O94907 whole entry, looked up): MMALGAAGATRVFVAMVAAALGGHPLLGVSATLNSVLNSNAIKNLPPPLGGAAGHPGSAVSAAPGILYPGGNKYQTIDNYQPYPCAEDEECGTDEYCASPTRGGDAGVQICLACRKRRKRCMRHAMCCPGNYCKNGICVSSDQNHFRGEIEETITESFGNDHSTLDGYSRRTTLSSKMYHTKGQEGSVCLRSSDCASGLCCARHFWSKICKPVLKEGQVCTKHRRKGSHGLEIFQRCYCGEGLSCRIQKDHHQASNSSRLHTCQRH

[10] = test system: Inhibin beta A chain (activin A); assay: small molecules binding activin A – biochemical, small-molecule microarray, 635 nm fluorescence scan, primary screen (AID 1107); details: INHBA, higher = more signal;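 further: mouse activin A protein probed at 4.33 µg/mL on printed slides; score merges bound-protein fluorescence near 667 nm with spot signal-to-noise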
[11] = test system: Human papillomavirus type 1a protein E7 (residues 44-93); assay: small molecules binding HPV E7 44-93 – biochemical, small-molecule microarray, residues 44-93, 635 nm fluorescence, primary screen (AID 1108); details: fluorescence 635 nm, higher = more signal;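 further: E7 fragment applied at 1 µg/mL in TBST for 1 h at 4 C; score combines spot fluorescence with its signal to noise ratio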
[12] = hepatitis C replication reporter changes, two-sided – Huh7 cells, luciferase reporter, HCV replication inhibitor project, primary screen (AID 1109); details: Huh7 HCV replicon luciferase reporter, 48 h; higher = more signal;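 further: huh7 hepatoma cells harbouring a luciferase neomycin HCV replicon reporter; luciferase luminescence as measure of HCV replicon replication; test concentration not given here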
[13] = target: Left-right determination factor 2 (Homo sapiens) (UniProt O00292); assay: small molecules binding LEFTY2 protein – biochemical, small-molecule microarray, 635 nm fluorescence scan, primary screen (AID 1110); details: higher = more signal
Left-right determination factor 2 (Homo sapiens), sequence (O00292 whole entry, looked up): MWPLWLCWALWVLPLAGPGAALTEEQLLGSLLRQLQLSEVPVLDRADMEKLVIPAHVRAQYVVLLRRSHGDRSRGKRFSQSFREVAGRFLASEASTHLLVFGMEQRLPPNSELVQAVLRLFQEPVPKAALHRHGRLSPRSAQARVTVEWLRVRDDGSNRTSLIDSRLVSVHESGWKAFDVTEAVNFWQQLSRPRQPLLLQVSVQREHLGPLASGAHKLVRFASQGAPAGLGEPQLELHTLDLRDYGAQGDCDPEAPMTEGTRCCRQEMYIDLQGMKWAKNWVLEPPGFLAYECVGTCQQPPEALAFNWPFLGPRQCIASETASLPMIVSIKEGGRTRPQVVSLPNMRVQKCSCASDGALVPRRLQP

[14] = target: Calmodulin-1 (Homo sapiens) (UniProt P0DP23); assay: small molecules binding calmodulin-1 with EGTA – biochemical, small-molecule microarray, Cy5-labelled CALM1, profiling panel (AID 1111); details: Cy5-CALM1 binding fluorescence, higher = more signal;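 further: labelled calmodulin applied in Tris saline Tween buffer holding calcium plus EGTA and DTT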
[15] = target: Calmodulin-1 (Homo sapiens) (UniProt P0DP23); assay: small molecules binding Ca-loaded calmodulin-1 – biochemical, small-molecule microarray, Cy5-labelled CALM1, plus calcium, artefact control for SMM control-protein annotation, profiling panel (AID 1112); details: Cy5-CALM1 binding fluorescence, higher = more signal;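 further: score merges spot fluorescence with signal to noise from triplicate slides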
[16] = probe aWnt5a binding to arrayed compounds – biochemical, biotinylated probe, 635/667 nm fluorescence, primary screen (AID 1113); details: small-molecule microarray, higher = more signal;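 further: score merges 667 nm fluorescence intensity with signal-to-noise per printed feature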
[17] = probe aShh binding to arrayed compounds – biochemical, biotinylated probe, 635/667 nm fluorescence, primary screen (AID 1114); details: small-molecule microarray, higher = more signal;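 further: probe is biotin-labelled aShh protein from a stem cell growth factor screen; measures binding of labelled protein to compounds printed on the slide; score merges feature fluorescence at 667 nm with signal-to-noise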
[18] = probe aNog binding to arrayed compounds – biochemical, biotinylated probe, 635/667 nm fluorescence, primary screen (AID 1115); details: small-molecule microarray, higher = more signal;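 further: probe is biotinylated aNog protein used at 0.15 µg/mL for 1 h at 4 C; z-score combines 667 nm fluorescence of each spot with its signal to noise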
[19] = target: Torsin-1A-interacting protein 1 (Homo sapiens) (UniProt Q5JTV8); assay: compound microarray binding of lysate hLAP1 – cell lysate, small-molecule microarray, COS7 lysate, 635/667 nm fluorescence, primary screen (AID 1116); details: 635 nm fluorescence, higher = more signal
Torsin-1A-interacting protein 1 (Homo sapiens), sequence (Q5JTV8 whole entry, looked up): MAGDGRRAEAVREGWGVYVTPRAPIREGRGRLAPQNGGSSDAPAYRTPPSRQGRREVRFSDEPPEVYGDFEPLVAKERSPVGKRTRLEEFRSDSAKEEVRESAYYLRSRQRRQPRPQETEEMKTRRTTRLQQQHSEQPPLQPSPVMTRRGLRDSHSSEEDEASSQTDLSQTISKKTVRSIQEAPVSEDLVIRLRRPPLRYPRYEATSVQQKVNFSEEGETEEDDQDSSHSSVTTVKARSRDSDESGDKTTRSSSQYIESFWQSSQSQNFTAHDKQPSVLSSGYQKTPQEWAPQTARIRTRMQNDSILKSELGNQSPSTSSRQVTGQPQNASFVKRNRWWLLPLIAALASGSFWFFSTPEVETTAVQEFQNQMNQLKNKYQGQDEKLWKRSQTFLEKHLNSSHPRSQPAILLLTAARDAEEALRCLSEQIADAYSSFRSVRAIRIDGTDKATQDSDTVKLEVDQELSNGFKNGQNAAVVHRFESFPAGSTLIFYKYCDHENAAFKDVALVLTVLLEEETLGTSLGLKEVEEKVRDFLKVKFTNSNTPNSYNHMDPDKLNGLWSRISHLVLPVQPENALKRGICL

[20] = target: Alpha-bungarotoxin (Bungarus multicinctus) (UniProt P60615); assay: compounds binding labelled alpha-BTX control protein – biochemical, small-molecule microarray, Alexa647 label, 635/667 nm fluorescence, artefact control for SMM control protein annotation, profiling panel (AID 1117); details: alpha-BTX-A647 binding fluorescence, higher = more signal
Alpha-bungarotoxin (Bungarus multicinctus), sequence (P60615 whole entry, looked up): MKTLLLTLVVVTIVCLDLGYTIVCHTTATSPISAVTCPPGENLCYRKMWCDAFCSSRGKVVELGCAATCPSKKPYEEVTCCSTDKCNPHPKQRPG

| Structure (SMILES) | composite z-score [1] | composite z-score [2] | composite z-score [3] | z-score [4] | composite z-score [5] | composite z-score [6] | composite z-score [7] | composite z-score [8] | composite z-score [9] | composite z-score [10] | composite z-score [11] | z-score [12] | composite z-score [13] | composite z-score [14] | composite z-score [15] | composite z-score [16] | composite z-score [17] | composite z-score [18] | composite z-score [19] | composite z-score [20] |
| --- | --- | --- | --- | --- | --- | --- | --- | --- | --- | --- | --- | --- | --- | --- | --- | --- | --- | --- | --- | --- |
| COc1ccc([Si](C)(C)[C@@H]2[C@@H](CCO)O[C@]3(C(=O)N(Cc4ccccc4)c4ccc(N5C(=O)COc6ccccc65)cc43)[C@H]2C)cc1 | 0.845 | -0.0934 | 0.0637 | -1.21 (inactive) | 0.0677 | 0.0368 | -0.0505 | 0.0717 | 0.163 | 0.254 | 1.23 | -4.11 | 0.0529 | 0.953 | 0.838 | -0.129 | -0.0626 | -0.194 | 0.462 | 0.31 |
| CC(C)(C)OC(=O)CC[C@]1(C(=O)N2CCCCC2)N=C(c2ccc(OCCCO)cc2)O[C@H]1c1ccccc1CN=[N+]=[N-] | 1.68 | 0.978 | 0.92 | -3.65 (inactive) | 1.42 | 1.3 | 0.604 | 1.41 | 0.414 | 1.21 | 0.804 | -2.03 | 0.888 | 0.958 | 0.566 | 0.0044 | 0.439 | 0.659 | 2.52 | 0.12 |
| O=C(C=C(CC(O)c1cccc(Cl)c1)OCCF)OCCF (stereo not given) | 1.87 | 0.558 | 0.913 | -0.985 (inactive) | -0.357 | -0.571 | -0.737 | -0.863 | -0.735 | 1.31 | -2.46 | -0.641 | -0.492 | -0.277 | 0.896 | -0.0678 | 0.0278 | 0.0014 | 0.516 | 0.392 |
| O=C1NC(=O)C2C1C=CC(C(O)c1ccc3c(c1)OCO3)N2Nc1ccc(Cl)cc1Cl (stereo not given) | 0.981 | 0.849 | 1.06 | 0.889 (inactive) | 0.553 | -0.334 | 0.205 | 0.304 | -0.278 | 1.19 | -0.85 | -0.795 | -0.0483 | 1.43 | 0.527 | -0.0846 | -0.232 | 0.265 | 1.73 | 0.114 |
| COc1cc2c(cc1OC)CN(C(=O)[C@@H]1[C@H]3C(=O)O[C@H](c4ccccc4)[C@H](c4ccccc4)N3[C@H](c3ccc(O)cc3)[C@@]13C(=O)Nc1ccc(C#CCNC(N)=O)cc13)CC2 | 0.55 | -0.053 | 0.0095 | -0.256 (inactive) | 0.641 | -0.566 | 0.0967 | 0.694 | -0.162 | 0.849 | 0.762 | -0.126 | 0.382 | 0.186 | -0.0936 | -0.0367 | 0.0062 | -0.115 | 0.0623 | 0.469 |
| CCCN1C(=O)[C@@H]2Cc3c([nH]c4ccccc34)[C@@H](c3cccc(O)c3)N2C1=O | 0.292 | -0.0726 | -0.0794 | 1.08 (inactive) | 0.415 | 0.718 | 0.578 | 0.493 | 1.14 | 0.275 | 0.672 | -0.197 | 0.326 | 0.0779 | -0.346 | -0.176 | -0.221 | -0.0737 | -0.489 | 0.414 |
| O=C1O[C@H](c2ccccc2)[C@H](c2ccccc2)N2[C@H]1[C@@H](C(=O)N1CCCCCCC1)[C@]1(C(=O)Nc3ccc(C#CCCO)cc31)[C@H]2c1ccc(OCCO)cc1 | 2.14 | 2.78 | 1.42 | -0.302 (inactive) | 1.65 | 1.45 | 1.89 | 1.66 | 2.65 | 1.9 | 1.62 | -1.64 | 1.72 | 3.04 | 1.63 | 1.65 | 2.49 | 3.39 | 5.44 | 4.88 |
| COC(=O)[C@@]1(Cc2ccccc2)[C@H]2c3cc(C(=O)N4CCCC4)n(Cc4ccc(OC(F)(F)F)cc4)c3C[C@H]2CN1C(=O)c1ccccc1 | 0.716 | 1.34 | 1.4 | -0.286 (inactive) | 0.872 | 0.728 | -0.357 | 0.685 | -0.909 | 1.08 | 1.41 | -1.95 | -0.782 | 2.31 | 1.41 | 0.583 | 1.12 | 1.69 | 0.867 | 1.35 |
| COCCCNC(=O)[C@]1(Cc2ccccc2)N=C(c2ccc(OCCCO)cc2)O[C@@H]1c1ccccc1N=[N+]=[N-] | 0.816 | 0.346 | 0.879 | -1.51 (inactive) | 1.26 | 1.33 | -0.184 | 0.481 | -0.267 | 0.618 | 1.24 | -3.4 | -0.314 | 1.61 | 0.24 | 0.008 | -0.0866 | 0.433 | 0.997 | 0.974 |
| CCOC(=O)C[C@H]1[C@H](OC(=O)Cc2ccc3c(c2)OCO3)[C@@H](NC(=O)c2ccccc2)c2cc(OCCCO)ccc2N1C(=O)c1ccc2ccccc2n1 | 0.347 | -0.0053 | -0.329 | -2.44 (inactive) | 0.274 | 0.329 | 0.548 | 0.0676 | 0.328 | 0.318 | 0.594 | 0.173 | 0.11 | 0.481 | -0.455 | -0.152 | 0.172 | -0.0675 | 0.761 | -0.055 |
| OCc1ccc(-c2cc[n+](Cc3cccc(OC(F)(F)F)c3)cc2)cc1 | 0.802 | 0.44 | 0.854 | 1.36 (inactive) | 0.981 | 0.869 | 1.33 | 1.48 | 1.56 | 1.93 | 1.19 | 0.717 | 1.36 | -0.245 | -0.196 | -0.0006 | -0.0146 | 0.425 | 1.08 | 1.9 |
